Test results taken from PubChem BioAssay (NCI).
The panel holds about 83,000 compounds, 20% with a hit somewhere; the sample as a whole holds those more often.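 Testing used 96-well plates and a 48-hour single-concentration exposure. Example: -40 means 40% of the starting cells died.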 The source made the active and inactive calls. How the source made its calls: active means growth percent below 10; inactive means the rest.

Tests used:
Test in all cases: NCI-60 one-dose screen, 48 h (100 = growth as untreated, 0 = no growth, -100 = all killed)
Details in all cases: 10 µM unless noted
[1] = system: SK-MEL-2 melanoma
[2] = system: EKVX NSCLC
[3] = system: SN12C renal
[4] = system: UO-31 renal
[5] = system: TK-10 renal
[6] = system: ACHN renal
[7] = system: CAKI-1 renal
[8] = system: A498 renal
[9] = system: CCRF-CEM leukemia
[10] = system: MOLT-4 leukemia
[11] = system: SR leukemia
[12] = system: RPMI-8226 leukemia
[13] = system: OVCAR-8 ovarian
[14] = system: OVCAR-5 ovarian
[15] = system: OVCAR-4 ovarian
[16] = system: SK-OV-3 ovarian
[17] = system: IGROV1 ovarian
[18] = system: OVCAR-3 ovarian
[19] = system: HS 578T breast
[20] = system: NCI/ADR-RES ovarian

Measured: growth

O=C1/C(=C/C2=Cc3ccccc3OC2)SC(=S)N1c1ccccc1F
inactive: [1] 107% | [2] 98.8% | [3] 103% | [4] 82.6% | [5] 105% | [6] 107% | [7] 99.1% | [8] 122% | [9] 97.5% | [10] 95.2% | [11] 91% | [12] 85.7% | [13] 110% | [14] 108% | [15] 107% | [16] 95.3% | [17] 103% | [18] 109% | [19] 105% | [20] 109%

CCOP(=O)(OCCCl)c1nc(-c2ccc(C)cc2)oc1NCc1ccccc1 (stereo not given)
inactive: [1] 87% | [2] 67.2% | [3] 70.4% | [4] 52.5% | [5] 100% | [6] 80% | [7] 49.5% | [8] 99.3% | [9] 72.4% | [10] 43.6% | [11] 66.8% | [12] 43.2% | [13] 78.7% | [14] 98.4% | [15] 68.3% | [16] 91% | [17] 62.4% | [18] 75% | [19] 74.6% | [20] 63.8%

Cn1cc(-c2cc3nc(-c4c[nH]c5ccc(Cl)cc45)cc(N)n3n2)c2ccccc21
active: [1] -89.8% | [2] -88.6% | [3] -65.9% | [4] -98.6% | [5] -92.1% | [6] -100% | [7] -94.6% | [8] -62.7% | [9] -21.5% | [10] -36.1% | [11] 5.34% | [12] -38.7% | [13] -64.7% | [14] -89.2% | [15] -67.4% | [16] -86.5% | [17] -53.1% | [18] -62.7% | [19] -27.1% | [20] -29.7%

Cc1cccc(-c2nc(Nc3cccc(S(N)(=O)=O)c3)c3ccccc3n2)c1
active: [13] 2.28%
inactive: [1] 66.6% | [2] 45.5% | [3] 51.7% | [4] 29.7% | [5] 73.7% | [6] 38.1% | [7] 46.9% | [8] 47.7% | [9] 31.7% | [10] 27.6% | [11] 33% | [12] 38.3% | [14] 77.2% | [15] 52.3% | [16] 102% | [17] 66.1% | [18] 73.4% | [19] 76.5% | [20] 22.8%

C#CCOc1ccc(/C=N/Nc2nc(-c3ccc(Cl)cc3)cs2)cc1OC
inactive: [1] 38% | [2] 59.5% | [3] 67.7% | [4] 52.5% | [5] 131% | [6] 68.6% | [7] 52.6% | [8] 69.8% | [9] 36.2% | [10] 21.7% | [11] 22.2% | [12] 38.5% | [13] 51.7% | [14] 86.9% | [15] 54.2% | [16] 88.2% | [17] 88.1% | [18] 69.1% | [19] 81.1% | [20] 46%

O=C(Cn1c(/C=C/c2ccccc2)nc2ccccc2c1=O)Nc1ccc(Cl)cc1
inactive: [1] 114% | [2] 98.6% | [3] 19.2% | [7] 20.4% | [9] 85.6% | [10] 86.9% | [11] 87.6% | [12] 86.8% | [13] 58.3% | [14] 68.7% | [16] 40.2% | [17] 67.7% | [18] 29.2% | [19] 37.8% | [20] 66.6%
active: [4] -24.6% | [5] -12% | [6] -65.6% | [8] -15.5% | [15] -22.4%

COc1ccc(-c2nc3cc(C)ccc3n2CC(=O)N=Nc2c(O)[nH]c3ccc(Br)cc23)cc1
inactive: [1] 61.6% | [4] 53.5% | [5] 25.6% | [6] 15.5% | [7] 54.6% | [8] 136% | [9] 58.8% | [10] 23.3% | [12] 42% | [16] 35% | [17] 23.9% | [18] 14.9% | [19] 20.3%
active: [2] -36.5% | [3] -57.8% | [11] 2.47% | [13] -61.8% | [14] -4.99% | [15] -18.3% | [20] -22%

Nc1nc(-c2ccccc2)c(N=Nc2ccc([N+](=O)[O-])cc2Cl)s1
inactive: [1] 43.4% | [2] 89.2% | [3] 83.7% | [4] 94.9% | [5] 172% | [6] 79.1% | [7] 81.2% | [8] 73.6% | [9] 78.7% | [10] 79% | [11] 136% | [12] 53% | [13] 78.5% | [14] 107% | [15] 80.4% | [16] 82% | [17] 86.3% | [18] 74.8% | [19] 85% | [20] 89.6%
